# From PubChem
# HCV NS3h FP – blocks HCV NS3 helicase binding to DNA; NS3h Cy5-dT15 DNA binding, fluorescence polarization; inhibition, % at 100 µM; hit rate 1.6% among 16,000;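 active = inhibition above the average over every tested compound plus 3 SD, cut at about 40% in these data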
# Cy5 interf NS3h – enhances or quenches Cy5 fluorescence in NS3h assay; Cy5-dT15 DNA with NS3h, fluorescence interference; actives lie on both sides; signal over control mean, under 1 quenches; fluorescence interference ratio at 100 µM; hit rate 6% among 16,000; AID 720488;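 active = compound fluorescence over control fluorescence at most 0.8, a quencher, or at least a set upper limit, an enhancer; inactive = ratio between 0.8 and the set upper limit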
# A number is an active result; – = inactive. The list is not random: actives were taken first. Their share in the collection is about 6.8%.
SMILES,HCV NS3h FP,Cy5 interf NS3h
C=CCNC(=O)CN(c1ccc(OC)cc1)S(C)(=O)=O,–,–
COc1ccc2c(Cl)c(C(=O)Nc3ccc(N4CCOCC4)cc3)sc2c1,–,–
O=[N+]([O-])c1ccc(N2CCN(S(=O)(=O)Cc3ccccc3)CC2)c(Cl)c1,–,0.74
CCOc1ccc(C=C2C(=O)N(C)C(=O)N(C)C2=O)cc1Cl,–,–
Cc1ccc(-n2nc(-c3ccccc3)c3c2C(=O)C=CC3=O)cc1,44.1,–
O=C(Nc1ccccc1O)c1ccc2c(c1)C(=O)N(c1cccc(C(=O)c3ccccc3)c1)C2=O,–,–
COc1ccc(OC)c(N(CC(=O)Nc2ccccc2Cl)S(C)(=O)=O)c1,–,–
COc1cccc(N2C(=O)C(=O)C(=C(O)c3ccccc3)C2c2ccc(Cl)cc2)c1 (centres undefined),–,–
Nc1cccc(C(=O)Nc2ccccc2)c1,–,–
Nc1nnc(CCS(=O)(=O)c2ccc3ccccc3c2)s1,–,–
COC(=O)C1=C(C)N(c2ccc(C)cc2)/C(=C\c2ccc(OCC(N)=O)cc2)C1=O,–,–
CN1C(=O)C(=Cc2cc([N+](=O)[O-])cc(Br)c2O)C(=O)N(C)C1=O,–,–
COC(=O)c1cc2nc(-c3ccc(OC)cc3)cc(C(F)(F)F)n2n1,–,–
Cc1cc(C)cc(NC(=O)COc2cccc(C)c2)c1,–,–
COc1ccc(NC(=O)C2c3ccccc3Oc3ccccc32)cc1,–,–
CCCC(=O)N1CCN(c2ccc(C(=O)c3ccc(C)c(C)c3)cc2F)CC1,–,–
CSc1ccc(CN2CCN(S(C)(=O)=O)CC2)cc1,–,–
CCc1ccc(N2NC(=O)CC2=O)cc1,–,0.734
CCOc1cc(C=C2C(=O)NC(=S)NC2=O)ccc1OCCOc1ccccc1OC,–,–
O=C1CCCC2=C1C(c1ccc([N+](=O)[O-])cc1)C1=C(CCCC1=O)N2c1ccc(Cl)cc1,–,–
CC1CCN(Cn2cnn(CN3CCC(C)CC3)c2=S)CC1,–,–
COc1cc(C(=O)Nc2ccc3oc(-c4ccc5ccccc5c4)nc3c2)cc(OC)c1OC,–,0.717
COc1c(Cl)cc(C(=O)Nc2ccc3oc(-c4ccccc4)nc3c2)cc1Cl,–,–
CCOc1ccc2ccc(OCC)c(/C=C3/SC(=S)NC3=O)c2c1,–,–
COc1ccc(NC(=O)c2nn3c(c2Br)NC(c2cccs2)CC3C(F)(F)F)cc1OC (centres undefined),–,–
SMILES,HCV NS3h FP,Cy5 interf NS3h
CCOc1ccc(C(CC(=O)c2ccccc2)Nc2ccc(Cl)cc2)cc1 (centres undefined),–,–
COc1ccccc1NC(=O)/C(=C/c1ccccc1)c1ccccc1,–,–
COc1ccc(-c2c(-c3ccc(Cl)cc3)nn(-c3ccccc3)c2N)cc1OC,–,–
CC(C)c1ccccc1NC1=NS(=O)(=O)c2cc([N+](=O)[O-])ccc21,–,–
CC(=O)c1cccc(N2C(=O)C3C4C=CC(C4=C(C)C)C3C2=O)c1 (centres undefined),–,–
CCC(=O)NC(c1ccc(OC)c(OC)c1)c1c(OC(C)=O)ccc2ccccc12 (centres undefined),–,–
O=CN1CCN(C(=O)c2ccc(I)cc2)CC1,–,–
O=C(Nc1ccc2oc(-c3ccncc3)nc2c1)c1ccccn1,–,1.22
COCCN1C(=O)/C(=C/c2ccc3c(c2)OCO3)SC1=S,–,–
O=C(CCN1C(=O)/C(=C/c2cccs2)SC1=S)Nc1nc2ccccc2s1,–,0.705
CCOC(=O)c1c(C)nn2c1NC(c1ccc(Cl)cc1)CC2C(F)(F)F (centres undefined),–,–
Cc1ccc(NC(=O)C(=O)NCCN2CCN(S(C)(=O)=O)CC2)cc1,–,–
CC(=O)CC(C)(C)Nc1ccccc1,–,0.74
O=C(c1cc(Cl)ccc1Cl)N1CCN(c2ccccc2)CC1,–,0.611
O=C(Nc1nccs1)c1cccc(NC(=O)c2cccs2)c1,–,0.71
COc1cc(/C=C2\NC(=S)NC2=O)c([N+](=O)[O-])cc1OC,–,0.506
CS(=O)(=O)N1CCN(Cc2ccccc2Br)CC1,–,0.67
Cn1c(-n2c(CCCN3C(=O)c4ccccc4C3=O)nc3ccccc3c2=O)nc2ccccc21,–,0.674
O=C1CCN(C(=O)c2ccccc2)c2cc3ccccc3cc21,–,–
O=C(Nc1ccc(S(=O)(=O)NC(=O)C2CCCCC2)cc1)c1cccc(Br)c1,–,0.587
NC(=O)COc1ccc(/C=c2/sc3n(c2=O)CCCN=3)cc1,–,1.2
O=C(NCc1ccccn1)c1ccc(I)cc1,–,–
Cc1ccc(C)c(S(=O)(=O)Nc2ccc(OC(=O)c3ccc(Cl)cc3)cc2)c1,–,–
COC(=O)C1=C(C)NC(C)=C(C(=O)OC)C1c1cn(-c2ccccc2)nc1-c1ccc(S(=O)(=O)N(C)C)cc1,–,–
CCOC(=O)COc1c(Cl)cc(C=C2C(=O)NC(=S)NC2=O)cc1Cl,–,–
SMILES,HCV NS3h FP,Cy5 interf NS3h
CSc1ccc(CN2CCN(Cc3ccc4ccccc4c3)CC2)cc1,–,–
CC(=O)Nc1ccc(N2C(=O)C3C4c5ccccc5C(c5ccccc54)C3C2=O)cc1 (centres undefined),–,–
COc1ccc(CNC(=O)c2cnn3c2NC(c2ccco2)CC3C(F)(F)F)cc1 (centres undefined),–,0.75
C=CCSC1=C(C#N)C2(CCCCC2)C(C#N)C(=O)N1 (centres undefined),–,–
Cc1ccc(N2CN=C(c3ccccc3)NC2=S)cc1,–,0.753
O=[N+]([O-])c1ccc(-c2noc(-c3ccccc3Br)n2)cc1,–,0.76
O=C(O)/C=C/c1cccc(NS(=O)(=O)c2ccccc2)c1,–,–
COc1ccccc1OCCOc1ccc(Br)cc1/C=C1/SC(=S)N(C)C1=O,–,–
CCc1ncc(C(O)c2ccccc2OC)n1C (centres undefined),–,–
COc1ccccc1N1C(=O)C(=Cc2cccn2C)C(=O)NC1=S,43.6,0.675
O=C(c1nn2c(c1Br)NC(c1cccs1)CC2C(F)(F)F)N1CCCC1 (centres undefined),–,0.507
CCOC(=O)c1ccc(NC(=O)C2CC(=O)N(c3ccc(F)cc3)C2)cc1 (centres undefined),–,–
O=C(/C=C/c1ccco1)Nc1cc(Cl)ccc1C(=O)O,62.8,–
C/C(=N/N=C1\NC(=O)C(CC(=O)Nc2ccc(Cl)cc2Cl)S1)c1ccc(F)cc1 (centres undefined),–,1.2
COC(=O)CCC(=O)Nc1ccc(C)c(Br)c1,–,–
COc1ccc(C2=C/C(=C/c3ccc([N+](=O)[O-])cc3)C(=O)O2)c(OC)c1,–,0.668
COc1ccc(S(=O)(=O)N(CC(=O)Nc2ccccc2C(F)(F)F)Cc2ccccc2)cc1OC,–,0.633
O=C(Nc1c(C(=O)N2CCN(Cc3ccccc3)CC2)cnn1-c1ccccc1)c1cccc(F)c1,–,1.25
O=C(NCC1CCCO1)c1c(Cl)cccc1Cl (centres undefined),–,–
COC(=O)c1ccccc1NC(=O)c1cnn2c(C(F)(F)F)cc(-c3ccccc3)nc12,–,0.65
O=C1CC(c2ccccc2)CC2=C1C(c1cccc([N+](=O)[O-])c1)Nc1ccc(C(=O)c3ccccc3)cc1N2 (centres undefined),–,0.687
COc1ccc(C2C(=C(O)c3ccc(Cl)cc3)C(=O)C(=O)N2C)c(OC)c1 (centres undefined),–,–
Cc1ccc(OCC(=O)Nc2ccc(F)c([N+](=O)[O-])c2)c(C)c1,–,–
